Laboratory results reported in PubChem BioAssay (NCI).
Compounds without any hit were thinned out: in the full panel of roughly 83,000, 20% have a hit.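 96-well plates, one dose, 48 hours. Percent growth reported; active if below 10.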 Unmarked numbers belong to inactive results. The source made the active and inactive calls.

test system: EKVX NSCLC; test: NCI-60 one-dose screen, 48 h (100 = growth as untreated, 0 = no growth, -100 = all killed); conditions: 10 µM
Procedure: Growth inhibition of the EKVX human Non-Small Cell Lung tumor cell line is measured as a screen for anti-cancer activity. Cells are grown in 96 well plates and exposed to the test compound for 48 hours. Compounds are tested at a single concentration, which is 10^-5 M for most compounds. The reported endpoint is percent growth (GI% or GIPRCNT), where numbers from 0 - 100% represent growth inhibition, and numbers from -100% - 0 represent cell death. For example, a value of 40 represents 60% growth inhibition. A value of 0 means no net growth occurred over the course of the experiment. A value of -40 indicates 40% of cells at the beginning of the experiment died by the end of the experiment. A value of -100 means all cells are dead at the end of the experiment.
NCI-60 Human Tumor Cell Lines Screen was performed using the standard one-dose NCI protocol, which is described in more detail at https://dtp.cancer.gov/discovery_development/nci-60/default.htm.
Compounds with GIPRCNT values below 10 were considered active. Activity score was based on GIPRCNT using the following formula: […]
Score is 0 for GIPRCNT values of 100 or above, 50 for GIPRCNT values of 0, and 100 for GIPRCNT values of -100.

SMILES	growth
Cn1cc(-c2cc3nc(-c4c[nH]c5ccccc45)cc(N)n3n2)c2cc(Cl)ccc21	-90% (active)
O=C(Nc1ccc(OCc2ccc(F)cc2)cc1)Nc1ccc(Cl)c(C(F)(F)F)c1	8.3% (active)
COc1cc(Nc2nc(O)c(/C=C3\C=Nc4ccccc43)s2)cc(OC)c1OC	-41.8% (active)
COc1ccccc1-n1cc(C#N)c(N)c1C(=O)c1ccc(Cl)cc1Cl	29.6%
COc1ccc(NCc2cn(-c3ccc(C(=O)O)cc3)nc2-c2ccc(F)cc2)cc1C(F)(F)F	45.5%
O=C(c1ccccc1)c1ccc2nc(-c3ccccc3Br)[nH]c2c1	-76.8% (active)
O=C(c1ccc(Cl)cc1)C(c1c[nH]c2ccccc12)c1c[nH]c2ccccc12	-69% (active)
Nc1nnc(-c2c[nH]c3ncc(Br)cc23)c(-c2c[nH]c3ccc(Br)cc23)n1	46.2%
Cn1cc(-c2cc(N)n3nc(-c4cn(C)c5ccccc45)cc3n2)c2cc(F)ccc21	-50.1% (active)
Fc1ccc(/C=C/c2nc3ccccc3n3c(-c4ccc(Cl)cc4)nnc23)cc1	74.6%
Cc1ccc2c(c1)C(=O)/C(=C/c1ccc([N+](=O)[O-])cc1)S2	91.6%
COc1cc2oc(-c3cccc(C(=O)Nc4ccc(Cl)cc4)c3)cc(=O)c2c(OCCN)c1OC	-84.6% (active)
Cc1cc(N=C2NC(=O)/C(=C/c3cc(C(C)(C)C)c(O)c(C(C)(C)C)c3)S2)n[nH]1	2.77% (active)
O=C1NC(=S)S/C1=C\c1cn(-c2ccccc2)nc1-c1ccc([N+](=O)[O-])cc1	9.43% (active)
O=C(Nc1ccc(Oc2ncnc3scc(Nc4n[nH]c(=S)s4)c23)cc1)C1(C(=O)Nc2cccc(C(F)(F)F)c2)CC1	97.1%
COc1cccc(O)c1/C=C1\SCc2cc3c(OC)cccc3[o+]c21	105%
C#CCOc1cc(N(CC)CC)ccc1C(C(=O)NC(C)(C)C)N(C(=O)C1CCc2cc(F)ccc2O1)c1ccc(F)cc1F (stereo not given)	47.6%
COc1ccc(OC)c(-n2cc(C#N)c(N)c2C(=O)c2ccc(Cl)cc2Cl)c1	42.7%
COc1cc(C2CC(c3ccccc3)=Nc3c(N)nc(N)nc3N2)ccc1Oc1nc(NCCO)nc(N2CCOCC2)n1 (stereo not given)	97.6%
Cc1ccc(-c2nc(C#N)c(S(=O)(=O)N3CCN(S(C)(=O)=O)CC3)o2)cc1	101%

SMILES	growth
C#C[C@]1(O)CC[C@H]2[C@@H]3CC=C4c5sc(Nc6ccc(N(C)C)cc6)nc5CC[C@]4(C)[C@H]3CC[C@@]21C	24.7%
COc1cc2oc(-c3cccc(C(=O)Nc4ccc(Cl)cc4)c3)cc(=O)c2c(OCCNC(=O)[C@@H](N)CO)c1OC	54.7%
COc1cccc(C(=O)CSc2nc(-c3ccc(OCc4ccccc4)c(OC)c3)c(C#N)c(=O)[nH]2)c1	97.1%
O=C1S/C(=C\c2ccc([N+](=O)[O-])cc2)C(=O)N1CCN1CCCCC1	104%
Fc1ccc(-c2csc(Nc3cccc(Nc4nc(-c5ccc(F)cc5)cs4)c3)n2)cc1	39.8%
Cn1cc(-c2nnc(N)nc2-c2c[nH]c3ccccc23)c2cc(Br)cnc21	46.6%
CCOC(=O)c1ccc(NC(=O)CSC(CC(=O)c2sc(Nc3ccccn3)nc2C)c2ccccc2F)cc1 (stereo not given)	20.2%
C#C[C@]1(O)CC[C@H]2[C@@H]3CC=C4c5sc(Nc6cc(C)cc(C)n6)nc5CC[C@]4(C)[C@H]3CC[C@@]21C	-14% (active)
COc1ccc(Cn2cc(C#N)c(N)c2C(C)=O)c(OC)c1	98.6%
CCOC(=O)C1=C(N)N(c2ccc(C)cc2)C2=C(C(=O)CC(C)(C)C2)C1c1ccccc1Br (stereo not given)	91%
Cc1ccc2c(c1)C(=O)/C(=C/c1c[nH]c3ccccc13)S2	50.8%
COc1ccc(C2c3sc4ccc(C)cc4c3Oc3nc(N)nc(N)c32)cc1 (stereo not given)	76.4%
COC(=O)CNC(=O)COc1c(OC)c(OC)cc2oc(-c3cccc(C(=O)Nc4ccc(Cl)cc4)c3)cc(=O)c12	64.1%
O=C(CN1CCN(c2ncnc3c2cnn3-c2ccccc2)CC1)Nc1ccc(Cl)cc1	45%
O=C(c1ccc(F)cc1)C(c1c[nH]c2ccccc12)c1c[nH]c2ccccc12	88.5%
COc1cc(C2CC(c3ccc(Oc4ccc(Cl)cc4)cc3)=NN2c2nc(-c3ccc(Cl)cc3)c(C#N)c(N3CCOCC3)n2)cc(OC)c1OC (stereo not given)	94.5%
O=C1NC2C=CC=CC2/C1=C1/SC(=S)N(C2CC(=O)N(c3ccc(Br)cc3)C2=O)C1=O (stereo not given)	92.6%
CCn1c(SCC(=O)Nc2ccc(-c3nc4ccccc4[nH]3)cc2)nc2ccccc2c1=O	-42.5% (active)
COc1cc(-c2nc3ccc(C)cc3[nH]2)ccc1OCc1nnc(-c2ccccc2Br)o1	64.6%
O=C(Nc1ccc(OCc2ccc(Cl)cc2)cc1)Nc1ccc(Cl)c(C(F)(F)F)c1	2.59% (active)
